# According to PubChem BioAssay (Tox21):
# Inconclusive results are not listed. Where a call stands in place of a potency, no number is given. Values without a mark were called inactive. Activity calls are given as the source filed them. Unless noted, the call rests on the fitted dose curve; in most records, active means well fitted curve in the direction sought with a large enough effect in the repeat runs; inconclusive means weak or mixed curves; inactive means no such curve, though single readings can be large; an effect the other way counts as inactive or inconclusive.
# Experiments:
# [1] = qHTS assay to identify small molecule agonists of the peroxisome proliferator-activated receptor delta (PPARd) signaling pathway - cell viability counter screen (AID 743211); further: nearly all actives have a fitted effect of over 55% in size
# Procedure, shortened: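 PPARd-bla HEK293H cells (UAS-beta-lactamase reporter) were treated with compounds for 17 h at 37 C. Viability was then read in the same wells by CellTiter-Glo luminescence after 30 min at room temperature.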
# [2] = molecular target: Peroxisome proliferator-activated receptor delta (Homo sapiens) (UniProt Q03181); experiment: qHTS assay to identify small molecule agonists of the peroxisome proliferator-activated receptor delta (PPARd) signaling pathway (AID 743212; calls by dose curve)
# Chain of Peroxisome proliferator-activated receptor delta (Homo sapiens) (Q03181 whole entry, looked up): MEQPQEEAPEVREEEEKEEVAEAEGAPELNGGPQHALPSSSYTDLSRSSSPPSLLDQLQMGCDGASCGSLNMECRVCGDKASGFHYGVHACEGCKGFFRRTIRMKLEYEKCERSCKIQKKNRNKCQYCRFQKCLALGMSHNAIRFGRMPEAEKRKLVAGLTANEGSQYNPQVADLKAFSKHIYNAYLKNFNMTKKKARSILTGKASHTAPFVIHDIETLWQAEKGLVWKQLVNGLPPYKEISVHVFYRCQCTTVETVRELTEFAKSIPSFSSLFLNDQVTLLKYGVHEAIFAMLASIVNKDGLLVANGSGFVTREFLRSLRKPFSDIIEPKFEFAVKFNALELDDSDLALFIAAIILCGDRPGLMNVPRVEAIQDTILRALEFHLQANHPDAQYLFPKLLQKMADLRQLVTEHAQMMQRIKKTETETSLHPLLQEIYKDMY
# Procedure, shortened: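 HEK293H UAS-bla reporter cells, human PPARd system; compounds delivered in DMSO after 5 h plating, then at 37 C. Beta-lactamase FRET read, 2 h RT substrate step.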
# [3] = qHTS assay to identify small molecule antagonists of the peroxisome proliferator-activated receptor delta (PPARd) signaling pathway - cell viability counter screen (AID 743213); further: nearly all actives have a fitted effect of over 50% in size
# Procedure, shortened: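 Same-well viability: cells pre-incubated 5 h, dosed with compound plus 300 nM L165041, kept 17 h at 37 C, FRET substrate 2 h RT, then CellTiter-Glo 30 min RT and luminescence.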
# [4] = molecular target: Peroxisome proliferator-activated receptor delta (Homo sapiens) (UniProt Q03181); experiment: qHTS assay to identify small molecule antagonists of the peroxisome proliferator-activated receptor delta (PPARd) signaling pathway (AID 743215; active means well fitted inhibition curve with a large enough effect in the signal ratio in the repeat runs, not every such curve was filed as active; the % refers to the signal ratio;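 further: cells stimulated with agonist L165041 at 300 nM final during compound exposure; series mostly up to about 62 µM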)
# Procedure, shortened: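 Antagonist-mode beta-lactamase reporter screen: HEK293H cells with UAS-bla under PPARd control, stimulated by 300 nM L165041 (final) alongside test compound for 17 h at 37 C, then FRET fluorescence after 2 h substrate incubation.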
# [5] = qHTS assay to identify small molecule agonists of the farnesoid-X-receptor (FXR) signaling pathway - cell viability counter screen (AID 743218); further: nearly all actives have a fitted effect of over 45% in size
# Procedure, shortened: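 In GeneBLAzer FXR-UAS-bla HEK 293T cells, compounds act for 16 h at 37 C. Cell viability is then scored in the reporter wells by CellTiter-Glo, 30 min at RT, luminescence.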
# [6] = qHTS assay to identify small molecule antagonists of the farnesoid-X-receptor (FXR) signaling pathway - cell viability counter screen (AID 743221; active means well fitted cell-killing curve with a large enough effect in the repeat runs, not every such curve was filed as active; further: nearly all actives have a fitted effect of over 50% in size)
# Procedure, shortened: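 FXR-UAS-bla HEK 293T cells were treated with test compounds plus chenodeoxycholic acid (50 uM final) for 16 h at 37 C. Cell viability in the same wells was then read as CellTiter-Glo luminescence after 30 min at room temperature.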
# [7] = qHTS assay to identify small molecule antagonists of the vitamin D receptor (VDR) signaling pathway - cell viability counter screen (AID 743225); further: nearly all actives have a fitted effect of over 50% in size
# Procedure, shortened: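 VDR-bla HEK 293T cells, 4 h pre-incubation at 37C, then compound plus 1-alpha,25-dihydroxyvitamin D3 (3 nM final) for 16 h. After the beta-lactamase FRET read, CellTiter-Glo was added to the same wells; luminescence after 30 min at room temperature.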
# [8] = qHTS assay to identify small molecule agonists of the NFkB signaling pathway (AID 1159509; active means well fitted curve in the direction sought with a large enough effect in the signal ratio in the repeat runs, not every such curve was filed as active; the % refers to the signal ratio; further: series mostly up to about 61 µM)
# Procedure, shortened: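 After overnight attachment, reporter cells received test compounds, DMSO or positive controls and were incubated 5 hr at 37 C. FRET substrate was then added for 1.5 hr at room temperature before dual-emission fluorescence reading.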
# [9] = qHTS assay to identify small molecule agonists of the NFkB signaling pathway - cell viability counter screen (AID 1159515; calls by dose curve; further: nearly all actives have a fitted effect of over 55% in size; further: potency means the concentration at half of the fitted maximal effect)
# Procedure, shortened: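 Viability in NFkB-bla ME-180 cells was measured by CellTiter-Glo luminescence, 30 min room temperature, in wells already treated 5 hr with compounds and read for reporter FRET.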
# [10] = qHTS assay to identify small molecule agonists of the endoplasmic reticulum stress response signaling pathway (AID 1159516; active means well fitted activation curve with a large enough effect in the signal ratio in the repeat runs, not every such curve was filed as active; the % refers to the signal ratio; further: potency means the concentration at half of the fitted maximal effect)
# Procedure, shortened: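 ER stress element reporter (bla) in HeLa. 1,500 cells/well, overnight attachment; 5 hr compound; 2 hr RT substrate; dual-emission fluorescence.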
# [11] = qHTS assay to identify small molecule antagonists of the retinoid-related orphan receptor gamma (ROR-gamma) signaling pathway - cell viability counter screen (AID 1159520); further: nearly all actives have a fitted effect of over 50% in size; further: potency means the concentration at half of the fitted maximal effect
# Procedure, shortened: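 Cytotoxicity was read from cellular ATP (CellTiter-Glo luminescence) after 16 hr at 37 C with 1 uM doxycycline induction. The inducer was added 2 hr after compound transfer to Tet-on ROR gamma CHO cells.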
# [12] = molecular target: Nuclear receptor ROR-gamma (Homo sapiens) (UniProt P51449); experiment: qHTS assay to identify small molecule antagonists of the retinoid-related orphan receptor gamma (ROR-gamma) signaling pathway (AID 1159521; further: nearly all actives have a fitted effect of over 50% in size; further: potency means the concentration at half of the fitted maximal effect)
# Procedure, shortened: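 Tet-on RORγ CHO cells carrying a ROR response element–luciferase reporter were pretreated with compounds for 2 h, then induced with 1 uM (final) doxycycline hyclate for 16 h at 37 C. Antagonism was read as decreased ONE-Glo luminescence.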
# [13] = qHTS assay to identify small molecule agonists of the AP-1 signaling pathway - cell viability counter screen (AID 1159525; calls by dose curve; further: nearly all actives have a fitted effect of over 55% in size)
# Procedure, shortened: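 Luminescent ATP readout (Cell Titer Glo, 30 min RT), normalised to DMSO and tetra n-octyl ammonium bromide controls. Cells were ME-180 AP-1-bla in 0.5% dialyzed FBS Opti-MEM, with a 5 h, 37 °C compound exposure.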
# [14] = qHTS assay to identify small molecule agonists of the AP-1 signaling pathway (AID 1159526; calls by dose curve)
# [15] = molecular target: Vitamin D3 receptor (Homo sapiens) (UniProt P11473); experiment: qHTS assay to identify small molecule agonists of the vitamin D receptor (VDR) signaling pathway (AID 743222; calls by dose curve)
# Chain of Vitamin D3 receptor (Homo sapiens) (P11473 whole entry, looked up): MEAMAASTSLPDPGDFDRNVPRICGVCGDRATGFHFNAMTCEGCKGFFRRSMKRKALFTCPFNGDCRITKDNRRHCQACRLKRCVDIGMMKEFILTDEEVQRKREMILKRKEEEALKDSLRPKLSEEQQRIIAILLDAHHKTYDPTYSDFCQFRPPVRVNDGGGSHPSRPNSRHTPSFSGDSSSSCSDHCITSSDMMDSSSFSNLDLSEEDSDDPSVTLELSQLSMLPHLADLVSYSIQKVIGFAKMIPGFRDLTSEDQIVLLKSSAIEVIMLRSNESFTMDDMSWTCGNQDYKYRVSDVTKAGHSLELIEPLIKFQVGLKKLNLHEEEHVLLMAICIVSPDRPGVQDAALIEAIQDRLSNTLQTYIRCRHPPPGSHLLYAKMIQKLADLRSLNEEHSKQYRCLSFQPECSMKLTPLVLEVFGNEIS
# Procedure, shortened: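 Agonist activity measured in VDR-bla reporter cells. Exposure 16 h, 37C, 5% CO2; detection by B/G FRET substrate, 2 h RT.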
# [16] = qHTS assay to identify small molecule agonists of the vitamin D receptor (VDR) signaling pathway - cell viability counter screen (AID 743224)
# Procedure, shortened: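 VDR-bla cell line, quantitative HTS format; 16 h compound incubation (37C, 5% CO2); ATP-based CellTiter-Glo luminescence measured in the reporter assay wells.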
# [17] = molecular target: Bile acid receptor (Homo sapiens) (UniProt Q96RI1); experiment: qHTS assay to identify small molecule antagonists of the farnesoid-X-receptor (FXR) signaling pathway (AID 743217; active means well fitted inhibition curve with a large enough effect in the signal ratio in the repeat runs, not every such curve was filed as active; the % refers to the signal ratio)
# Chain of Bile acid receptor (Homo sapiens) (Q96RI1 whole entry, looked up): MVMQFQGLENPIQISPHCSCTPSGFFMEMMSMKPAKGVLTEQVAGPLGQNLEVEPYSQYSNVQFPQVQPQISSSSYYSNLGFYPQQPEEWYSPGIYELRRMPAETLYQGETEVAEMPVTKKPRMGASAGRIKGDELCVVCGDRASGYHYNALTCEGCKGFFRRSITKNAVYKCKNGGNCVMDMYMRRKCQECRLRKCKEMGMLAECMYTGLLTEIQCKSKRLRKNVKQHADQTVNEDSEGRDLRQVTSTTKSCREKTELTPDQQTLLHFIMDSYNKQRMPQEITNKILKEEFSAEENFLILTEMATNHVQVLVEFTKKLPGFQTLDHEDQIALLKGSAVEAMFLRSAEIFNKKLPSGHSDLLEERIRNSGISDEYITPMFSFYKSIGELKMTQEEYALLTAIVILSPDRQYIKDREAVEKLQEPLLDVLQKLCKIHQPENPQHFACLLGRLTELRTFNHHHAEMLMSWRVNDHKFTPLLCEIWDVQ
# Procedure, shortened: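 Beta-lactamase reporter under UAS control in HEK 293T cells; compound exposure 16 h at 37 °C in the presence of chenodeoxycholic acid (50 uM final); signal from B/G FRET substrate after 2 h at room temperature.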
# [18] = molecular target: Bile acid receptor (Homo sapiens) (UniProt Q96RI1); experiment: qHTS assay to identify small molecule agonists of the farnesoid-X-receptor (FXR) signaling pathway (AID 743220; active means well fitted activation curve with a large enough effect in the signal ratio in the repeat runs, not every such curve was filed as active; the % refers to the signal ratio)
# Procedure, shortened: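 Beta-lactamase reporter under UAS control in GeneBLAzer FXR HEK 293T cells (5000/well) measured with LiveBLAzer FRET substrate after 2 h at room temperature. Compound exposure lasted 16 h at 37C.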
# [19] = molecular target: Vitamin D3 receptor (Homo sapiens) (UniProt P11473); experiment: qHTS assay to identify small molecule antagonists of the vitamin D receptor (VDR) signaling pathway (AID 743223; active means well fitted inhibition curve with a large enough effect in the signal ratio in the repeat runs, not every such curve was filed as active; the % refers to the signal ratio)
# Procedure, shortened: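 VDR-bla cells were plated, incubated 4 h at 37C, then given compound and 1alpha,25-dihydroxyvitamin D3 (3 nM final). After 16 h at 37C, LiveBLAzer B/G FRET substrate was added for 2 h at room temperature and fluorescence read.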
Compound,Potency [1],outcome [2],Potency [3],Potency [4],Potency [5],Potency [6],Potency [7],outcome [8],Potency [9],Potency [10],Potency [11],Potency [12],Potency [13],outcome [14],outcome [15],Potency [16],outcome [17],Potency [18],outcome [19]
O=C(NS(=O)(=O)/C=C/c1ccccc1)c1ccc(F)cc1Cl,inactive,inactive,inactive,inactive,inactive,inactive,inactive,inactive,inactive,inactive,inactive,inactive,inactive,inactive,,,,,
O=C1[C@@H]2[C@H]3CC[C@H](C3)[C@@H]2C(=O)N1CCCCN1CCN(c2ncccn2)CC1,inactive,inactive,inactive,inactive,inactive,inactive,,inactive,inactive,inactive,inactive,inactive,inactive,inactive,inactive,inactive,,,
CCCCCCCCCCCCCOS(=O)(=O)O,,,,,,,,inactive,54.9 µM (active),inactive,inactive,inactive,,,,,,,
CC(=O)OC(C)C[N+](C)(C)C (centres undefined),inactive,inactive,inactive,inactive,inactive,inactive,inactive,inactive,inactive,inactive,,inactive,inactive,,inactive,inactive,,,
O=C(CCS)OCC(COC(=O)CCS)(COC(=O)CCS)COC(=O)CCS,,inactive,inactive,,inactive,inactive,inactive,inactive,inactive,8.71 µM (active),,inactive,inactive,inactive,inactive,inactive,inactive,inactive,inactive
O=C(Nc1ccc(C(=O)O)c(O)c1)c1ccccc1,inactive,inactive,inactive,inactive,inactive,inactive,inactive,inactive,inactive,inactive,inactive,inactive,,inactive,inactive,inactive,,,inactive
C=CC(=O)NC(C)C,inactive,inactive,inactive,inactive,inactive,inactive,inactive,inactive,inactive,inactive,inactive,,inactive,inactive,inactive,,inactive,inactive,
CCN(Cc1cccc(S(=O)(=O)O)c1)c1ccc(C(=C2C=CC(=[N+](CC)Cc3cccc(S(=O)(=O)O)c3)C=C2)c2ccc(O)cc2S(=O)(=O)[O-])cc1,,inactive,,inactive,,,,inactive,26.5 µM (active),inactive,10.5 µM (active),14.8 µM (active),,inactive,inactive,,inactive,inactive,
O=C(O)CCS,,inactive,inactive,inactive,inactive,inactive,inactive,inactive,inactive,inactive,inactive,inactive,,inactive,inactive,inactive,inactive,inactive,inactive
